Laboratory results taken from PubChem BioAssay (Tox21).
Values joined by “and” are separate entries in the source; they are usually repeats but may differ in a detail not shown here. Equal entries are not always repeated. Results filed as inconclusive are left out. Where a call stands in place of a potency, no number is given. Unmarked numbers belong to inactive results. Active and inactive are the calls of the source. Unless noted, calls follow the shape of the dose curve; as a rule, active = well fitted activation curve with a large enough effect in the repeat runs; inconclusive = weak or mixed curves, or effect the other way; inactive = no such curve, though single readings can be large or run the other way.

Assay: qHTS assay to identify small molecule antagonists of the estrogen related receptor signaling pathway with the pleiotropic PPARgamma coactivator (PGC) from Tox21 10K library - cell viability counter screen (AID 1224840; active = well fitted cell-killing curve with a large enough effect in the repeat runs, not every such curve was filed as active; also: nearly all actives have a fitted effect of over 40% in size)
Details: PGC/ERR reporter cells viability, CellTiter-Fluor, 17.5 h; series mostly up to 92.4 µM
How it was run: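 Multiplexed viability counter screen in the PGC/ERR cell line: cells treated with DMSO-dissolved compounds for 17.5 hours at 37 C, then viability measured as CellTiter-Fluor fluorescence.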

SMILES	Potency	viability change, negative = cytotoxic
OC(CCN1CCCCC1)(c1ccccc1)C1CC2C=CC1C2 (stereo not given)	inactive	–
CCCN(CCC)CCc1cccc2c1CC(=O)N2	inactive	–
Cc1ccc(=O)n(-c2ccccc2)c1	inactive	–
CCCCCCCCCCCC	inactive	–
c1cnc(N2CCN(Cc3ccc4c(c3)OCO4)CC2)nc1	inactive	–
COC(=O)c1c(Cl)c(Cl)c(C(=O)OC)c(Cl)c1Cl	inactive	–
C[C@](N)(Cc1ccc(O)cc1)C(=O)O	–	-0.23% [at 8.39 µM]
N[C@H](C(=O)O)c1ccc(O)cc1	–	-4.51% [at 19 µM]
CCn1ccnc1CC1COc2ccccc2O1 (stereo not given)	inactive	–
CCN1CCC[C@H]1CNC(=O)c1cc(S(N)(=O)=O)ccc1OC	inactive	–
NC(CSCC(=O)O)C(=O)O (stereo not given)	inactive	–
COC(=O)C1=C(C)NC(C)=C(C(=O)OC)C1c1ccccc1[N+](=O)[O-]	inactive	–
CCn1nc(C(=O)O)c(=O)c2cc3c(cc21)OCO3	inactive	–
COC(=O)[C@@H](N)Cc1ccc(O)c(O)c1	inactive	–
C[C@H](NC(CCc1ccccc1)C(=O)O)C(=O)N1CCC[C@H]1C(=O)O (stereo not given in full)	inactive	–
CC(C)NCC(O)c1ccc(NS(C)(=O)=O)cc1 (stereo not given)	inactive	–
CCO/C([O-])=N/c1c[n+](N2CCOCC2)no1	inactive	–
O=C(O)CN(CCOCCOCCN(CC(=O)O)CC(=O)O)CC(=O)O	–	-9.4% [at 0.349 µM]
CCN1CCC[C@H]1CNC(=O)c1c(O)c(Cl)cc(Cl)c1OC	inactive	–
CC(C(=O)O)c1ccc(CC2CCCC2=O)cc1 (stereo not given)	inactive	–
COCCc1ccc(OCC(O)CNC(C)C)cc1 (stereo not given)	inactive	–
Nc1nc2c(ncn2COC(CO)CO)c(=O)[nH]1	inactive	–
CC(C[N+](C)(C)C)OC(N)=O (stereo not given)	inactive	–
Nc1c2c(nc3ccccc13)CCCC2O (stereo not given)	inactive	–

Assay: qHTS assay to identify small molecule antagonists of the estrogen related receptor signaling pathway with the pleiotropic PPARgamma coactivator (PGC) from Tox21 10K library (AID 1224841; call rule not given here; also: actives are mostly falling curves and most rising ones were filed inactive; nearly all actives have a fitted effect of over 50% in size; also: potency is read from the fitted curve at half-maximal effect)
Details: PGC/ERR reporter cell line, ONE-Glo luciferase, 18 h; series mostly up to 92.4 µM
How it was run: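 Steps: plate 2,000 PGC/ERR cells per well; incubate 6 h at 37 C with 5% CO2; transfer compounds from DMSO stocks by pin tool; incubate 18 h at 37 C; add One-Glo; measure luminescence 30 min later.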

SMILES	Potency	activity, negative = inhibition
CC(C)(c1ccc(O)cc1)c1ccc(O)cc1	60.4 µM (active) and 60.4 µM [inhibitor] (active)	–
Cc1ccc(=O)n(-c2ccccc2)c1	inactive	–
CCCCCCCCCCCC	inactive	–
COC(=O)c1c(Cl)c(Cl)c(C(=O)OC)c(Cl)c1Cl	inactive	–
N[C@H](C(=O)O)c1ccc(O)cc1	–	1.15% [at 19 µM]
CCn1ccnc1CC1COc2ccccc2O1 (stereo not given)	inactive	–
Brc1c(NC2=NCCN2)ccc2nccnc12	inactive	–
NC(CSCC(=O)O)C(=O)O (stereo not given)	inactive	–
COC(=O)C1=C(C)NC(C)=C(C(=O)OC)C1c1ccccc1[N+](=O)[O-]	inactive	–
CCn1nc(C(=O)O)c(=O)c2cc3c(cc21)OCO3	inactive	–
COC(=O)[C@@H](N)Cc1ccc(O)c(O)c1	inactive	–
C[C@H](NC(CCc1ccccc1)C(=O)O)C(=O)N1CCC[C@H]1C(=O)O (stereo not given in full)	inactive	–
CCO/C([O-])=N/c1c[n+](N2CCOCC2)no1	inactive	–
O=C(O)CN(CCOCCOCCN(CC(=O)O)CC(=O)O)CC(=O)O	–	5.6% [at 0.349 µM]
Cc1cccc(C)c1NC(=O)C(C)N (stereo not given)	inactive	–
CCOC(=O)Nc1ccc(NCc2ccc(F)cc2)nc1N	inactive	–
COCCc1ccc(OCC(O)CNC(C)C)cc1 (stereo not given)	inactive	–
CC(C[N+](C)(C)C)OC(N)=O (stereo not given)	inactive	–
Nc1c2c(nc3ccccc13)CCCC2O (stereo not given)	inactive	–

Assay: qHTS assay to identify small molecule agonists of the estrogen related receptor signaling pathway with the pleiotropic PPARgamma coactivator (PGC) from Tox21 10K library (AID 1224842); also: nearly all actives have a fitted effect of over 15% in size
Details: PGC/ERR reporter cell line, luciferase ONE-Glo, 18 h; series mostly up to 92.4 µM
How it was run: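 PGC/ERR reporter cell line, 2,000 cells per well, incubated 6 h at 37 C before 23 nL compound in DMSO was added. After 18 h at 37 C, One-Glo luminescence read following 30 min at room temperature.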

SMILES	outcome	activation
CC(C)(c1ccc(O)cc1)c1ccc(O)cc1	inactive	–
Cc1ccc(=O)n(-c2ccccc2)c1	inactive	–
CCCCCCCCCCCC	inactive	–
COC(=O)c1c(Cl)c(Cl)c(C(=O)OC)c(Cl)c1Cl	inactive	–
C[C@](N)(Cc1ccc(O)cc1)C(=O)O	–	-0.549% [at 8.39 µM]
N[C@H](C(=O)O)c1ccc(O)cc1	–	0.319% [at 19 µM]
CCn1ccnc1CC1COc2ccccc2O1 (stereo not given)	inactive	–
Brc1c(NC2=NCCN2)ccc2nccnc12	inactive	–
NC(CSCC(=O)O)C(=O)O (stereo not given)	inactive	–
COC(=O)C1=C(C)NC(C)=C(C(=O)OC)C1c1ccccc1[N+](=O)[O-]	inactive	–
CCn1nc(C(=O)O)c(=O)c2cc3c(cc21)OCO3	inactive	–
COC(=O)[C@@H](N)Cc1ccc(O)c(O)c1	inactive	–
C[C@H](NC(CCc1ccccc1)C(=O)O)C(=O)N1CCC[C@H]1C(=O)O (stereo not given in full)	inactive	–
O=C(CCCN1CCC(O)(c2cccc(C(F)(F)F)c2)CC1)c1ccc(F)cc1	inactive	–
CN(C)CCCN1c2ccccc2CCc2ccc(Cl)cc21	inactive	–
CCO/C([O-])=N/c1c[n+](N2CCOCC2)no1	inactive	–
O=C(O)CN(CCOCCOCCN(CC(=O)O)CC(=O)O)CC(=O)O	–	-0.694% [at 0.349 µM]
Cc1cccc(C)c1NC(=O)C(C)N (stereo not given)	inactive	–
CCOC(=O)Nc1ccc(NCc2ccc(F)cc2)nc1N	inactive	–
COCCc1ccc(OCC(O)CNC(C)C)cc1 (stereo not given)	inactive	–
CC(C[N+](C)(C)C)OC(N)=O (stereo not given)	inactive	–
Nc1c2c(nc3ccccc13)CCCC2O (stereo not given)	inactive	–
